Assay results from PubChem BioAssay (NCI).
Compounds without any hit were thinned out: in the full panel of roughly 83,000, 20% have a hit.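 For each line, cells grew in 96-well plates with the test compound present at a single concentration for 48 hours.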 Unmarked numbers belong to inactive results. Calls of active or inactive are those of the source. The calls were made as follows: active = growth percent below 10; inactive = the rest.

Legend:
Assay in all cases: NCI-60 one-dose screen, 48 h (100 = growth as untreated, 0 = no growth, -100 = all killed)
Details in all cases: 10 µM unless noted
SK-MEL-2 melanoma = test system: SK-MEL-2 melanoma
EKVX NSCLC = test system: EKVX NSCLC
SN12C renal = test system: SN12C renal
UO-31 renal = test system: UO-31 renal
TK-10 renal = test system: TK-10 renal
ACHN renal = test system: ACHN renal
CAKI-1 renal = test system: CAKI-1 renal
A498 renal = test system: A498 renal
CCRF-CEM leukemia = test system: CCRF-CEM leukemia
MOLT-4 leukemia = test system: MOLT-4 leukemia

| SMILES | growth (SK-MEL-2 melanoma) | growth (EKVX NSCLC) | growth (SN12C renal) | growth (UO-31 renal) | growth (TK-10 renal) | growth (ACHN renal) | growth (CAKI-1 renal) | growth (A498 renal) | growth (CCRF-CEM leukemia) | growth (MOLT-4 leukemia) |
| --- | --- | --- | --- | --- | --- | --- | --- | --- | --- | --- |
| O=C1O[C@H]([C@H](O)CO)C(O)=C1O | 104% | 110% | 104% | 99.8% | 104% | 93.9% | 87.1% | 94.3% | 109% | 107% |
| COc1ccc(/C=C/C(=O)c2c(O)c(C)c(O)c3c2OC2=CC(O)=C(C(C)=O)C(=O)[C@]23C)cc1 | -54.6% (active) | -2.89% (active) | -31.3% (active) | -22.5% (active) | -9.84% (active) | 0.0747% (active) | 6.28% (active) | -56.2% (active) | -29.9% (active) | -27.9% (active) |
| NC(=S)N/N=C/c1cc(-c2cccc(N)c2)ccn1 | 45.5% | 37.8% | 16.7% | 12.4% | 46.6% | 7.92% (active) | -9.57% (active) | 37.3% | 6.08% (active) | 7.42% (active) |
| CC/C(Cc1ccccc1)=C(/c1ccc(O)cc1)c1ccc(OCCN2CCCC2)cc1 | -52.3% (active) | -21.4% (active) | -11.6% (active) | -79.8% (active) | 13.1% | -68.5% (active) | -72.4% (active) | 54.9% | -33.3% (active) | -22.7% (active) |
| CC(C)(C)n1cc(-c2ccnc(NCCNS(=O)(=O)c3ccccc3)c2)c(-c2cccc(O)c2)n1 | 68.8% | 63.4% | 71.8% | 61.3% | 92% | 67.1% | 63.8% | 55.1% | 46.5% | 38.2% |
| CC/C=C\C[C@H](O)C/C=C1/C(=O)C=C[C@@H]1C/C=C\CCCC(=O)NC(C)C | 28.8% | 28.4% | -11.1% (active) | -61.8% (active) | -0.347% (active) | -82.5% (active) | -0.696% (active) | 98.5% | -13% (active) | -17.7% (active) |
| Nc1ccc2c(c1)C(=O)NC2=O | 117% | 112% | 94.9% | 70.8% | 118% | 99.3% | 99.6% | 119% | -49.6% (active) | 105% |
| NS(=O)(=O)c1ccc(Nc2nc3n[nH]c(Nc4ccccc4)c3c(=O)[nH]2)cc1 | 101% | 107% | 103% | 74.9% | 106% | 109% | 88.7% | 88.9% | 105% | 89.2% |
| CCOC(=O)C(Cc1cc(I)c(O)c(I)c1)NC(=O)c1ccccc1 (stereo not given) | 97.6% | 101% | 97.6% | 92.2% | 88.4% | 93.5% | 95.7% | 78.7% | 95.3% | 91.5% |
| Clc1nc(Cl)c2c3c(sc2n1)CCCC3 | 20% | 89.8% | 27.5% | 65.6% | 91% | 45.1% | 64.2% | 127% | 10.7% | -27.8% (active) |
| CC/C(Cc1ccccc1)=C(\c1ccc(OCCN2CCCC2)cc1)c1ccc(OC(C)=O)cc1 | 104% | 80.3% | 83.4% | 72.3% | 88.7% | 89.7% | 86.6% | 87.9% | 88.1% | 55.2% |
| Nc1cc2ccncc2c2ccccc12 | 45.5% | 60.4% | 52.7% | 51.6% | 80.6% | 36.4% | 58.2% | 67.5% | 66.9% | 50.2% |
| C/C(Cc1ccc(Cl)cc1)=C(\c1ccc(OCCN2CCCCCC2)cc1)c1ccc(OC(=O)C2CCCCC2)cc1 | 81.6% | 81% | 67% | 40.9% | 84.1% | 87% | 80.8% | 82% | 55.3% | 25.6% |
| CCCCCCCCCCCCNC(=O)[C@H]1CSC(c2ccc(OC)c(F)c2)N1 (stereo not given in full) | -93.7% (active) | -87.4% (active) | -93% (active) | -99.9% (active) | -96.3% (active) | -100% (active) | -97.8% (active) | -96.3% (active) | -42.5% (active) | -66.9% (active) |
| NCCN1CCN(c2nccc(-c3ccc4ccccc4c3)n2)CC1 | 76.9% | 75.6% | 52.1% | 12.4% | 73.9% | 46.5% | 45.3% | 61.6% | 18% | 22.1% |
| COc1ccc(/C(=C/c2ccc3ccccc3c2)c2nn[nH]n2)cc1OC | 40.3% | 43.9% | 37.2% | 41.4% | 54.5% | 54.4% | 23.3% | 14.5% | 19.7% | 37.8% |
| CC(C)CC(CC1=CCC2CC1C2(C)C)C1=C(O)C(C)(C)C(=O)C(C)(C)C1=O (stereo not given) | -18.2% (active) | 20% | 3.56% (active) | 8.44% (active) | 15.6% | 3.98% (active) | 6.44% (active) | -17.9% (active) | 1.78% (active) | -24% (active) |
| CN1CCN(Cc2ccc(NC(=O)c3cncc(C#Cc4cncc5nccnc45)c3)cc2C(F)(F)F)CC1 | -13.2% (active) | 71.2% | 31.7% | 20.4% | 96% | 24% | 22.2% | 21.4% | 58.2% | 37% |
| CNc1cc2nc3cc(NC)c(C)cc3cc2cc1C | 48.5% | -0.852% (active) | 14.2% | 34.5% | 24.5% | 20.6% | 7.63% (active) | 16.5% | 40.9% | 1.13% (active) |
| CCOC(=O)Cc1cnn(C)c1NC(=O)c1ccc(Cl)cc1NC(C)=O | 84.6% | 76.3% | 94.8% | 91.6% | 78.8% | 111% | 64.8% | 105% | 97.8% | 102% |
| CCOC(=O)C12CCCC1=CC(=O)CC2 (stereo not given) | 89.9% | 111% | 110% | 85.3% | 128% | 106% | 103% | 110% | 95.7% | 94.6% |
| COc1cc(OC)c(/C=C/S(=O)(=O)Cc2ccc(OC)c(N)n2)c(OC)c1 | 8.32% (active) | 37.3% | 24.3% | 31.9% | 33.7% | 28.3% | 25.5% | -1.72% (active) | 9.98% (active) | 2.56% (active) |
| CCOC(=O)c1c2c(n3ccc(NC(=O)CCN(CC)CC)cc13)C(=O)c1ncccc1C2=O | 29.3% | 71.3% | 27.6% | 28.8% | 36.5% | 16.1% | 23% | 46.9% | 52.9% | 29.3% |
| COCCOc1ccc(-c2nc3ccc(-c4nc5ccc(N6CCN(C)CC6)cc5[nH]4)cc3[nH]2)cc1 | -76.2% (active) | 67.9% | 18.8% | 79.2% | 66.4% | 80.8% | 68.6% | -37.8% (active) | -2.49% (active) | 0.928% (active) |
| CCOC(=O)c1cnc2ccc(Br)cc2c1Nc1cccc(S(=O)(=O)NC)c1 | 111% | 96.2% | 103% | 80.4% | 114% | 98.3% | 87.4% | 77.7% | 105% | 115% |
| O=C1/C(=C/c2ccccc2)CN(CCC(=O)N2C/C(=C\c3ccccc3)C(=O)/C(=C/c3ccccc3)C2)C/C1=C\c1ccccc1 | 92.1% | 63.6% | 68.3% | 47.7% | 98.5% | 62.1% | 61.7% | 60.8% | 9.77% (active) | 29.5% |
